Compounds with a hit are over-represented: about 3.6% of the library has one in this group of screens.
GDH-TPI inh: counter-screen for M. tuberculosis FBA inhibitors: GDH-TPI coupled enzymes. GDH-TPI coupled enzyme counterscreen, NADH absorbance. inhibition, % at 4.8 µM. 1.2% of 360,000 active. AID 588335; in the data active = inhibition above about 30%;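 note: 0% = DMSO wells and 100% = wells lacking the enzyme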
Mtb betalactam: beta-lactam sensitization of Mtb H37Rv | M. tuberculosis H37Rv growth with meropenem, percent inhibition | inhibition, % at 25 µM | 0.27% of 330,000 active | AID 434955; call rule not given here;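 note: growth measured after seven days incubation then overnight dye step; 0% = bacteria only wells and 100% = bacteria with antibiotic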
Mtb FBA inh: inhibits M. tuberculosis FBA enzyme; inhibition, % at 1 µM; purified M. tuberculosis FBA, fluorescence read-out; 2.3% of 360,000 active; P9WQA3; in the data active = inhibition above about 27%;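 note: 0% = vehicle and 100% = reference inhibitor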
Target sequence (P9WQA3 whole entry, looked up): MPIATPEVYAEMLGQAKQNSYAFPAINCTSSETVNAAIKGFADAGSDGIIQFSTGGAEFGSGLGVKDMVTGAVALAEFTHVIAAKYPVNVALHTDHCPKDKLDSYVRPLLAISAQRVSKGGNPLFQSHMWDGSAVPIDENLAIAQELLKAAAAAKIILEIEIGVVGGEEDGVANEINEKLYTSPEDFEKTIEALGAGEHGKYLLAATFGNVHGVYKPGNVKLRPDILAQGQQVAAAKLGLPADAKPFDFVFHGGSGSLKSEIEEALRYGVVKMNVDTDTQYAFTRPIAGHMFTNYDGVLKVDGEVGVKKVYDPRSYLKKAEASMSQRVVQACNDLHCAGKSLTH
VHR inh abs: blocks human VHR1 dual specificity phosphatase; recombinant VHR phosphatase, pNPP absorbance; inhibition, % at 13.3 µM; 0.52% of 290,000 active; P51452; in the data active = inhibition above about 50%
Target sequence (P51452 whole entry, looked up): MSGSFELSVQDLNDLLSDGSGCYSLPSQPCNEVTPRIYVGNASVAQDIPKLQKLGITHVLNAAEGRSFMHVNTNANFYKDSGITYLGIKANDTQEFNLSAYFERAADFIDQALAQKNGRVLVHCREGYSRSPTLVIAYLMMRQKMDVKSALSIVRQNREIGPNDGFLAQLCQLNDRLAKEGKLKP
Mtb hypoxia inh: inhibitors of hypoxia-regulated fluorescent reporter in Mycobacterium tuberculosis. M. tuberculosis hypoxia-regulated fluorescent reporter, fluorescence. fluorescence inhibition, % (concentration not given with the values). 0.1% of 300,000 active. AID 1159583; in the data active = fluorescence inhibition mostly above about 23%, no sharp cut-off; inactive = mostly below about 17%
* hit, by the source's call; ? = inconclusive; . = no result shown; + = active, no number.

SMILES | GDH-TPI inh | Mtb betalactam | Mtb FBA inh | VHR inh abs | Mtb hypoxia inh
CCNc1nc2nc3ccc(C)cn3c(=O)c2cc1C(=O)NCC1CCCO1 (configuration not stated) | -3 | 5 | + | 12 | 13
COc1ccc(C2CC(c3ccccc3)=NN2C(=O)c2ccc(F)cc2)cc1 (configuration not stated) | 6 | 4 | 1 | 2 | 9
O=C(c1cc2c(s1)-c1ccccc1OC2)N1CCCC1 | 27 | 0 | + | 44 | .
COc1ccc(C2CC=C(C(=O)O)CN2S(=O)(=O)c2ccc(C)cc2)cc1OC (configuration not stated) | . | . | . | . | 7
Cc1ccc(NC(=O)C2=CC=CN3CCS(=O)(=O)N=C23)cc1 | 8 | -2 | 2 | . | 10
O=C(NCc1cccnc1)Nc1ccc(Br)cc1 | -1 | 4 | 2 | 53* | 11
COC(=O)/C=c1/s/c(=C(/C#N)C(=O)N2CCOCC2)n(-c2ccccc2)c1=O | 40* | -1 | 2 | -17 | .
Cc1ccc(N=Cc2ccc(N(C)C)cc2)cc1 | 39* | -3 | 0 | 10 | .
C[C@@H]1CN(c2c(F)c(N)c3c(=O)c(C(=O)O)cn(C4CC4)c3c2F)C[C@H](C)N1 | . | . | . | 26 | .
O=c1[nH]c2cc3c(cc2cc1CN(CCCO)C(=S)NCc1ccco1)OCO3 | 25 | -2 | 18 | 26 | 0
O=c1[nH]c2ccccc2nc1/C=C/c1ccccc1 | 13 | 0 | 10 | 17 | 14
CCC1C(Nc2ccccc2)CC2CCN3C(=O)CCCC1C23 (configuration not stated) | . | . | . | . | -4
COc1ccc(/C=C/C(=O)NNc2cc(=O)n(C)c(=O)n2C)cc1OC | 34* | 1 | 11 | 6 | -5
Cc1ccc(C=NNC(=O)C(C)NC(=O)c2ccccc2)cc1 (configuration not stated) | . | . | . | . | -7
CC(C)Cn1nc(NC(=O)C2CCCO2)c2cc3ccccc3nc21 (configuration not stated) | -2 | 8 | 10 | 16 | .
O=C(NN=Cc1cccc([N+](=O)[O-])c1)c1cccc2cc[nH]c12 | . | . | . | . | 6
CC(=NNc1ccc(Cl)c(Cl)c1)c1ccc(-n2ccnc2)cc1 | . | . | . | . | 0
O=C(c1coc(=O)c(Br)c1)N1CCC(C(O)(c2ccccc2)c2ccccc2)CC1 | 32* | 10 | 70* | -1 | 12
CCc1nc(Nc2ccc3c(c2)OCCO3)c2oc3ccccc3c2n1 | 33* | 6 | -1 | 12 | 2
CC(=NNC(=O)CON=C(C)c1cccs1)c1ccc(N)cc1 | . | . | . | . | -2
O=c1oc2cc(O)ccc2cc1-c1ccccc1 | 12 | 73 | + | 20 | -1
COc1ccc(N2C(=O)C3CC=C(Cl)CC3C2=O)cc1 (configuration not stated) | 6 | 0 | 3 | 23 | 8
CNCc1sccc1C | 3 | -6 | 34* | -2 | 3
O=C(O)c1ccc(NN=Cc2cc3cc4c(cc3nc2Cl)OCCO4)cc1 | . | . | . | . | -3
Cc1ccc(-c2nc3ccccc3[nH]2)cn1 | 6 | -1 | 5 | 11 | 0
SMILES | GDH-TPI inh | Mtb betalactam | Mtb FBA inh | VHR inh abs | Mtb hypoxia inh
CCS(=O)(=O)C1=NN2C(=N)/C(=C\c3ccc(OC(=O)c4ccco4)c(OC)c3)C(=O)N=C2S1 | 29 | 4 | -3 | -5 | .
CN(C)c1ccc(/C=N/O)cc1 | 7 | -6 | 3 | 2 | .
Cc1cccn2c(=O)c(/C=C(\C#N)C(=O)NC3CCS(=O)(=O)C3)c(N3CC(C)OC(C)C3)nc12 (configuration not stated) | 7 | -12 | 120* | 3 | 11
COc1ccc(C2C3=C(CCCC3=O)N(CC(=O)O)C3=C2C(=O)CCC3)cc1Cl | 0 | -3 | 178* | -7 | -1
COC(=O)C1=C(c2c(C)noc2C)CC2CCC1N2C(=O)N1CCOCC1 (configuration not stated) | . | . | . | . | 14
CC(=O)Nc1ccc2c(c1)C(=O)c1ccccc1C2=O | 8 | -1 | -3 | 8 | -19
Oc1ccccc1/C=N/Nc1nc2ccccc2o1 | 51* | 49 | 9 | 13 | .
COCCCn1c(=N)c(C(=O)NC2CCCCC2)cc2c(=O)n3ccccc3nc21 | 12 | -13 | + | 31 | 1
CN(C)CCCCNCCCNC(=O)C=NO | . | . | . | . | -4
Cc1c(NC(=S)NC(=O)c2ccc(-c3ccc(Cl)cc3)o2)cccc1C(=O)O | 32* | -9 | 1 | 6 | 6
Cc1ccc2cc(C#N)c(NCc3ccco3)nc2c1 | 5 | -9 | 116* | 4 | 0
COc1ccc(C=CC(=O)c2ccc(OC)c(OC)c2)cc1O | 40* | . | 3 | . | .
CCCCC1CNC(=O)C(=O)N1CCCc1cc(OC)c(OC)c(OC)c1 (configuration not stated) | . | . | . | . | 9
CC(C)c1nc(NCCO)c(C#N)c2c1CCCC2 | 39* | 5 | 16 | -22 | 5
O=C(/C=C/c1ccco1)Nc1ccc2c(c1)OCO2 | 33* | -9 | -6 | 7 | -12
Cc1ccc(Nc2nc(N)c(C#N)c(CC#N)c2C#N)cc1 | 38* | 0 | -2 | 22 | -4
CCOC(=O)c1cc(-c2ccc(F)cc2)nc2c1c(=O)[nH]c(=O)n2Cc1ccccc1 | 4 | 1 | 3 | -3 | -9
COCCNC(=S)N/N=C/c1ccc(-c2ccc([N+](=O)[O-])cc2)o1 | 32* | -8 | -8 | 4 | .
CCOC(=O)CCc1c(C)c2ccc(OCC(=O)N3CCOCC3)c(C)c2oc1=O | 24 | -12 | 146* | 10 | 1
COc1cccc(C=NNc2nnc(C)n2N)c1OCc1ccccc1Cl | . | . | . | . | 18
CSCCC(NC(=O)Nc1cccc(C(F)(F)F)c1)C(=O)O (configuration not stated) | . | . | . | . | -2
CCOP(=O)(OCC)c1nc(-c2cccc3ccccc23)oc1N1CCCCC1 | 2 | 6 | 175* | 28 | -1
C#CCNC(=O)C=Cc1ccc(C)cc1 | . | . | . | . | 21
O=C(C=Cc1ccc(S(=O)(=O)N2CCOCC2)cc1)NC(=S)NCCCn1ccnc1 | . | . | . | . | 5
C=CCc1c(C)nc(C)nc1N/N=C/c1ccc(N(C)C)cc1 | 50* | 55 | 13 | -1 | .
CCCCc1n[nH]c2c1C(=NO)CC(c1ccccc1)C2 (configuration not stated) | . | . | . | . | 6
COc1cc(/C=N/NC(=O)c2ccc(NC(=O)C3CCCCC3)cc2)ccc1O | 35* | 5 | -2 | 11 | .
CCOc1ccc(/C=N/n2c(C)nnc2C)cc1OC | 4 | 5 | -2 | 22 | .
CCOC1OC(C(=O)N2CCN(Cc3ccccc3)CC2)=CC(c2ccccc2)C1CCCO (configuration not stated) | . | . | . | . | 2
COc1ccc(/C=C(/NC(=O)c2ccccc2)C(=O)N/N=C/c2sccc2C)cc1 | 52* | -1 | -1 | 12 | .

Assay outcomes: PubChem BioAssay, several laboratories
